From PubChem
A selection: hits, their analogues and other compounds. The true share with any hit is near 9.3%.
Rab9 promoter act = qHTS Assay for Rab9 Promoter Activators | Huh7 Rab9 promoter-luciferase reporter, luminescence, 24 h | Potency, µM (titrated, usually from 9.22 µM), without a hit: at the top dose activation, negative = inhibition, actives largely listed as activators | hit rate 2.8% among 320,000 | AID 485297, 2010; note: % of control where 0% means no effect; nearly all actives have a fitted effect of over 60% in size
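Stable Rab9-luc Huh7, 1500 cells/well, 2 h settle; cmpd in DMSO, 24 h, 37 °C/5% CO2; luciferase reagent 10 min RT; luminescence.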
ELG1 DNA repair = qHTS screen for small molecules that inhibit ELG1-dependent DNA repair in human embryonic kidney (HEK293T) cells expressing luciferase-tagged ELG1; Potency, µM (highest dose often 46.1 µM), inactives show at the highest dose activity change, negative = inhibition, most hits filed as inhibitors; HEK293T ELG1-luciferase reporter, luminescence, 16 h; DNA damage induced by 5-fluorouridine; hit rate 2.3% among 330,000; note: % is set by controls: 0 for no effect and ±100 for the full control effect; nearly all actives have a fitted effect of over 55% in size
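DMSO vehicle served as the neutral condition. Each well held 2,000 cells given 5-fluorouridine plus compound; after 16 hr at 37 °C/5% CO2, ONE-Glo was added and luciferase measured 30 min later.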
SMN2 splice enh = qHTS Assay for Enhancers of SMN2 Splice Variant Expression; Potency, µM (titrated, usually from 46.1 µM), for the others: top-dose activity change, positive = activation, usual class: activators; hit rate 2.8% among 210,000; HEK293 SMN2-luciferase splicing reporter, luminescence, 30-36 h; note: % of control where 0% means no effect; nearly all actives have a fitted effect of over 55% in size
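qHTS luciferase splicing reporter: luminescence rises when SMN2 exon 7 is included in transfected HEK293 cells. Compound exposure lasted 30-36 h at 37C, with 4.5 mM final sodium butyrate as control, followed by a ONE-Glo read.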
NPC1 promoter act = qHTS Assay for NPC1 Promoter Activators; Potency, µM (doses to about 9.22 µM), for the others: at the highest dose activation, actives largely listed as activators; hit rate 2.4% among 320,000; Huh7 NPC1 promoter luciferase reporter, 24 h; note: % of control where 0% means no effect; nearly all actives have a fitted effect of over 60% in size
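Luciferase expression driven by the NPC1 promoter was measured in stably transfected Huh7 cells after a 24 h compound incubation, using a luciferase reagent and a luminescence read.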
ELG1 genotoxic = qHTS screen for small molecules that induce genotoxicity in human embryonic kidney (HEK293T) cells expressing luciferase-tagged ELG1. AID 504466, 2011. Potency, µM (top dose mostly 46 µM), for the others: top-dose activity change, positive = activation, actives largely listed as activators. hit rate 1.3% among 330,000. HEK293T ELG1-luciferase reporter, luminescence, 16 h; note: % of control where 0% means no effect; nearly all actives have a fitted effect of over 60% in size
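Luminescence read-out: rising ELG1-luciferase signal, reflecting elevated ELG1 protein under genetic stress, flags genotoxic compounds. Cells were treated for 16 hr at 37 °C before ONE-Glo detection.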
FLuc modulator = qHTS profiling assay for firefly luciferase inhibitor/activator using purifed enzyme and Km concentrations of substrates (counterscreen for miR-21 project). AID 588342, 2011. purified FLuc, Km substrates, luminescence inhibition. Luciferin 4-monooxygenase (Photinus pyralis), P08659. Potency, µM (series often up to 57.5 µM), for the others: at the highest dose activity change, negative = inhibition, most hits filed as inhibitors. hit rate 6.9% among 360,000;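 note: plate controls were vehicle for no effect and reference inhibitor for full effect; nearly all actives have a fitted effect of over 55% in size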
Target sequence (P08659 whole entry, looked up): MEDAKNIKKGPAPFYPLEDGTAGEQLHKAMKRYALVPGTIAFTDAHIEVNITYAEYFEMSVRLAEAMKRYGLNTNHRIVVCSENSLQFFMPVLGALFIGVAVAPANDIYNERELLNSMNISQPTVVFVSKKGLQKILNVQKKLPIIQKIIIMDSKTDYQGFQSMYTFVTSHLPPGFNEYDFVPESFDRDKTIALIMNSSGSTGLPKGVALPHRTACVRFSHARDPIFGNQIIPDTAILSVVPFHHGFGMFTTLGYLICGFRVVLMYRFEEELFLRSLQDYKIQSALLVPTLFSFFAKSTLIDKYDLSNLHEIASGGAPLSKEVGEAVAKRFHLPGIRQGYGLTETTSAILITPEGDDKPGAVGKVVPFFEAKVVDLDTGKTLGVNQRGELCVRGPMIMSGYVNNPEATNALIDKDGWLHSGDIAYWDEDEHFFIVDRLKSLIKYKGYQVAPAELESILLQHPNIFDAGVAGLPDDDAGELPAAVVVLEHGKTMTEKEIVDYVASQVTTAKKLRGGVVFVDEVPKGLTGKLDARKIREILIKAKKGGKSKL
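Purified P. pyralis luciferase (10nM final) with 10uM D-luciferin and 10uM ATP (Km levels) in 50mM Tris acetate pH 7.5, 10mM Mg acetate, 0.01% Tween-20, 0.05% BSA; qHTS 6-point titration, ~60 µM downward; luminescence read.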
* hit, by the source's call; u = inconclusive; x = no result shown; [ ] = another dose, or the depositor's remark. Calls come from the whole dose curve; as a rule, active = well fitted curve in the direction sought with a large enough effect; inconclusive = small, poorly fitted or top-dose-only effect, or another doubt; inactive = no such curve, though single readings can be large; an effect the other way counts as inactive or inconclusive. Potency is the fitted concentration of half-maximal effect.

SMILES	Rab9 promoter act	ELG1 DNA repair	SMN2 splice enh	NPC1 promoter act	ELG1 genotoxic	FLuc modulator
Cc1cccc(N2C(=O)N(CC(=O)C(C)(C)C)c3ccccc3S2(=O)=O)c1C	x	x	x	x	x	0%
NC(=O)C1=C[C@H](c2ccc3c(c2)OCO3)C[C@H](OCc2ccc(CO)cc2)O1	u	u	x	u	u	15µM*
O=C(c1nc2ccc(Cl)cn2c1CNCCc1cnccn1)N1CCCCCCC1	3%	-3%	x	0%	-4%	2%
Cc1c(Cc2ccccc2)c(=O)oc2cc(OC(=O)c3ccccc3)ccc12	-3%	1%	-11%	-5%	5%	u
CC1(C)NC(=O)N(CCCCOc2ccc3ccccc3c2Cl)C1=O	16%	u	-12%	u	u	21µM*
COc1ccc(Nc2ncnc3c2cnn3-c2ccc(C)cc2)cc1Cl	x	x	x	x	x	24µM*
CN(C)[C@H]1C(=O)C(C(=O)NCN2CCCC2)=C(O)[C@]2(O)C(=O)C3=C(O)c4c(O)cccc4[C@@](C)(O)[C@H]3C[C@@H]12	x	x	-12%[20.6 µM]	x	x	x
O=C(CCCn1c(=S)[nH]c2ccc(Br)cc2c1=O)NCc1ccccn1	-9%	-2%	x	3%	-2%[9.26 µM]	-1%
CCOc1ccc(-c2cccc(NS(=O)(=O)c3ccc(Cl)s3)c2)nn1	x	x	x	x	x	15µM*
Cc1ccn2cc(-c3ccc(O)c(O)c3)nc2c1	17%	u	x	u	3.3µM*	3µM*
CCN(CC)S(=O)(=O)c1ccc(C)c(NC(=O)COC(=O)CNC(=O)c2ccc(C(C)(C)C)cc2)c1	0%	0%	17%	-1%	1%	0.54µM*
CCOc1cc(N2CCOCC2)c(OCC)cc1NC(C)C(=O)N1CCC(C)CC1 (configuration not stated)	-2%	9.2µM*	x	-2%	-4%	1%
Cc1sc2ncnc(N/N=C/c3ccccc3O)c2c1C	-12%	u	-81%	6%	u	21µM*
CC(C)NC(=O)c1ccc2c3n(nc2c1)-c1ccccc1CO3	u	u	x	0.28µM*	u	0.43µM*
O=S(=O)(Nc1cccc2ccccc12)c1cccs1	20%	15%	x	3%	4%	1%
CNc1nc(N)nc(-c2cc(Cl)ccc2OC)n1	-11%	8%	x	1%	0%	1%
O=C(Nc1nccs1)c1ccc(F)c(S(=O)(=O)N2CCOCC2)c1	-1%	-29%	x	1%	-10%	-2%
O=C(N/N=C/c1ccc(OC(=O)c2ccccc2Cl)cc1)c1ccccn1	u	u	x	2.8µM*	8.2µM*	1.5µM*
CC[C@]12c3[nH]c4ccc(Cl)cc4c3CCN1C(=O)[C@@H](CC(=O)NCCC1=CCCCC1)C[C@@H]2C(=O)N1CCN(C(=O)c2ccco2)CC1	x	16µM*	x	x	-10%	x
CSc1cccc(N2CC(C(=O)Nc3cccc(S(=O)(=O)N4CCCC4)c3)CC2=O)c1 (configuration not stated)	-4%	u	x	-1%	-13%	-8%
COc1ccc(/C=N/Nc2cn[nH]c(=O)c2Cl)cc1	24%	u	u	18%	21µM*	u
CC(=O)c1ccc(NC(=O)c2ccc(CNc3c(N4CCCC4)c(=O)c3=O)cc2)cc1	2%	-7%	x	-3%	-1%	u
O=C(Nc1cccc([N+](=O)[O-])c1)Nc1cccc([N+](=O)[O-])c1	-6%	u	-29%	-1%	-17%	-1%
Cc1nn(-c2ccccc2)c(C)c1/C=N/NC(=O)c1cc(-c2ccccc2)n[nH]1	-18%	u	4%	-7%	-15%	u
CCN(CC)CCCNc1ncnc2c1cnn2-c1ccc(C)c(C)c1	x	x	x	x	x	15µM*
SMILES	Rab9 promoter act	ELG1 DNA repair	SMN2 splice enh	NPC1 promoter act	ELG1 genotoxic	FLuc modulator
CCOc1ccc(C(=O)Nc2ncccc2Cl)cc1	u	u	x	u	u	15µM*
COc1ccccc1N1CCN(C(=O)c2ccc(CSc3ccccc3)cc2)CC1	1%	23µM*	-8%	3%	-6%	3%
O=C(OCC(=O)N1N=C(c2ccc(Cl)cc2)CC1c1ccco1)c1ccccc1O (configuration not stated)	1%	-7%	-7%	6%	-2%	-3%
CCN1CCN(CCCNC(=O)Cn2nc(C)n3c(cc4c(OC)cccc43)c2=O)CC1	x	x	-10%	x	x	4%
COc1ccc2oc(C(=O)Nc3ccccc3N3CCOCC3)c(C)c2c1	14%	20%	x	u	-2%	u
O=c1c2ccccc2nc(/C=C/c2ccc(Br)cc2)n1CCCO	3%	-5%	x	-7%	-9%	u
CCn1c(SCC(=O)c2ccccc2)nnc1-c1cnccn1	u	u	u	u	16µM*	21µM*
Cc1ccc(N2C(=O)c3ccccc3C2C(=O)c2cc(C)ccc2O)cc1 (configuration not stated)	21%	u	13µM*	23%	-1%	u
COc1ccccc1Cn1cc(C(=O)c2ccc(C)cc2)c(=O)c2cc(F)cc(F)c21	x	x	-1%	x	x	-2%
Cc1ccccc1N(C)S(=O)(=O)c1nnc(NC(=O)C(C)C)s1	x	x	x	x	x	-3%
COC(=O)c1sc(NC(=S)NC(=O)c2ccc(F)cc2)nc1C	u	-12%	-36%	27%	10%	3%
O=C(CSc1nc(Nc2ccccc2)nc(N2CCOCC2)n1)Nc1cccc([N+](=O)[O-])c1	-8%	21µM*	x	0%	-14%	u
CCc1cccc(C)c1NC(=O)Cn1nc(C)n2cccc2c1=O	0%	8%	x	1%	0%	2%
CC1CC(C)CN(C(=O)c2ccc(S(=O)(=O)N3CC(C)CC(C)C3)cc2)C1 (configuration not stated)	4%	u	x	-4%	1%	0%
CCC(C)(C)NC(=O)c1ccc(S(=O)(=O)N(C)c2ccccc2OC)cc1	x	x	-15%	x	x	0%
Cc1ccc(CNC(=O)CN2CCN(Cc3ccc(F)cc3Cl)C2=O)cc1	x	x	4%	x	x	-3%
Cc1ccc(NC(=O)c2sc3ccccc3c2Cl)nc1	3.5µM*	u	0.63µM*	3.5µM*	u	0.27µM*
CC(C)NS(=O)(=O)c1ccc(NC(=O)C(C)OC(=O)CCCOc2ccccc2)cc1 (configuration not stated)	-3%	-6%	x	2%	-1%	3%
O=c1c2oc3ccccc3c2n(Cc2ccccc2)c(=O)n1Cc1ccc2c(c1)OCO2	x	x	x	x	x	5%
CCC(C(=O)OCC(=O)Nc1ccc2[nH]c(=O)[nH]c2c1)c1ccccc1 (configuration not stated)	-5%	0%	x	1%	-2%	-1%
